Screening data: PubChem BioAssay, National Center for Advancing Translational Sciences (NCATS)
Shiga toxin inh – A qHTS for Small Molecule Inhibitors of Shiga Toxin. inhibition, % at 38.7 µM. 290,000 compounds, 9.2% hits. Vero cells, Shiga toxin protein synthesis inhibition reporter; in the data active means inhibition mostly above about 28%, no sharp cut-off; inactive means mostly below about 43%; further: 0% is about no effect
LmPK inhibitor – qHTS Assay for Inhibitors of Leishmania Mexicana Pyruvate Kinase (LmPK) | purified LmPK, Kinase-Glo ATP luminescence, 1 h | Potency, µM (titrated, usually from 57.5 µM), without a hit: top-dose activity change, negative = inhibition, actives largely listed as inhibitors | 290,000 compounds, 0.37% hits; active means well fitted curve in the direction sought with a large enough effect; inconclusive means small, poorly fitted or top-dose-only effect, or another doubt; inactive means no such curve, though single readings can be large; an effect the other way counts as inactive or inconclusive; further: potency means the concentration at half of the fitted maximal effect; on the % scale 0 is the no-effect control and ±100 the full control effect
Target sequence (Q27686 whole entry, looked up): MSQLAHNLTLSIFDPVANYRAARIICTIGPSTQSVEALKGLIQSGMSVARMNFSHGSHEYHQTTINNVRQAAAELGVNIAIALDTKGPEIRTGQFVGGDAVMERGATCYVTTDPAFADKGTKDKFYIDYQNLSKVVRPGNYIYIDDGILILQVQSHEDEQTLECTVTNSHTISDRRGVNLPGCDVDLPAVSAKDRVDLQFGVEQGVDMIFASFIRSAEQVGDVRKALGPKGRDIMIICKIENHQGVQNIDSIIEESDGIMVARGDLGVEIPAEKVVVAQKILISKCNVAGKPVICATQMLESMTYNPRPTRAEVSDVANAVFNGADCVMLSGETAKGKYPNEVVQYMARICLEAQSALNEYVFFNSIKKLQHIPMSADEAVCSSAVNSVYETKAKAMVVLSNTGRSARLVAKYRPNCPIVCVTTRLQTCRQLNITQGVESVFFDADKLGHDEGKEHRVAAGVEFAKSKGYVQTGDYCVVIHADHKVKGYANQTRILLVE
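Screened at intermediate enzyme activity to detect both inhibitors and activators: LmPK at 0.1 nM, with a 0.5 nM enzyme column as activation reference. PEP 0.5 mM, ADP 0.1 mM; ATP detected by luminescence after 1 h.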
Tb PYK inh – qHTS of Trypanosoma Brucei Inhibitors; pyruvate kinase (Trypanosoma brucei), Q57TT1; TbPYK enzyme, Kinase-Glo Plus ATP luminescence, 45 min; Potency, µM (series often up to 76.8 µM), for inactives: at the highest dose activity, negative = inhibition, hits mostly inhibitors; 410,000 compounds, 0.12% hits; active means well fitted curve in the direction sought with a large enough effect; inconclusive means small, poorly fitted or top-dose-only effect, or another doubt; inactive means no such curve, though single readings can be large; an effect the other way counts as inactive or inconclusive; further: potency means the concentration at half of the fitted maximal effect; on the % scale 0 is the no-effect control and ±100 the full control effect; nearly all actives have a fitted effect of over 50% in size
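In this concentration-response screen, enzyme-free wells defined baseline while DMSO plates tracked drift. Each reaction combined TbPYK, substrate, compound and 130 uM ADP for 45 min at room temperature. Kinase-Glo Plus luminescence gave the signal.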
CHX counter – Cycloheximide Counterscreen for Small Molecule Inhibitors of Shiga Toxin; max response, %; cell reporter, cycloheximide protein synthesis inhibition counterscreen; 300,000 compounds, 12% hits; in the data active means max response mostly above about 13%, no sharp cut-off; inactive means mostly below about 14%; further: read at 38.3 µM for the half of the compounds with a filed dose; 0% is about no effect
NS1 function inh – qHTS Assay for Inhibitors of Influenza NS1 Protein Function; AID 2326, 2010; Potency, µM (highest dose often 46.1 µM), for inactives: at the top dose activity, positive = more growth; 270,000 compounds, 0.4% hits; further: potency means the concentration at half of the fitted maximal effect; actives are rising curves; nearly all actives have a fitted effect of over 50% in size
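In this qHTS, NS1 from influenza A is expressed in budding yeast, where it slows growth. Cells are switched from glucose to 2% galactose medium (pH 6.0, -URA), treated with compound, and growth recovery is read at OD600.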
SARS PLpro yeast – qHTS of Yeast-based Assay for SARS-CoV PLP; S. cerevisiae expressing SARS-CoV PLpro, growth rescue; Potency, µM (titrated, usually from 32.9 µM), without a hit: at the highest dose activity, positive = growth rescue, usual class: activators; 330,000 compounds, 0.19% hits; further: potency means the concentration at half of the fitted maximal effect; 0% is about no effect; nearly all actives have a fitted effect of over 55% in size
The depositor's hits bear a star. Shown is part of a subset that was picked to be rich in hits. Unless noted, the call rests on the fitted dose curve.

Fc1cccc(NC(=S)Nc2cccc3ccccc23)c1 was read as Shiga toxin inh -21, LmPK inhibitor -9%, Tb PYK inh -5%, CHX counter -2, NS1 function inh -13% and SARS PLpro yeast -4%.
Cc1cccc(NC(=O)CC2CCC2)c1 was read as Shiga toxin inh 12, LmPK inhibitor 1%, Tb PYK inh -1%, CHX counter 20*, NS1 function inh -2% and SARS PLpro yeast -5%.
`C=CCSC1=NNC(c2ccc(C(C)(C)C)cc2)=NN1` gave Shiga toxin inh 79*, LmPK inhibitor 5%, Tb PYK inh -2%, CHX counter 32*, NS1 function inh 1% and SARS PLpro yeast 0%.
For Cc1nn(-c2ccc(Cl)nn2)c(=O)c2ccccc12 the results were Shiga toxin inh 49, LmPK inhibitor -3%, Tb PYK inh -1%, CHX counter 27* and SARS PLpro yeast -2%.
CN(C)/C=N/c1ncc(C(=O)c2ccc(-c3ccccc3)cc2)s1 was read as Shiga toxin inh 24, LmPK inhibitor -10%, Tb PYK inh -23%, CHX counter 19 and SARS PLpro yeast -17%.
`O=C1NC(=S)N(C(=O)c2ccc(F)cc2)/C1=C/c1cccnc1` gave Shiga toxin inh 8, LmPK inhibitor -3%, Tb PYK inh -14%, CHX counter 9, NS1 function inh -4% and SARS PLpro yeast 0%.
For CCc1ccc2oc(C(=O)NCCc3ccc(OC)c(OC)c3)cc(=O)c2c1 the results were Tb PYK inh -6%.
`O=C(NCc1cccs1)C1CC(=O)N(Cc2ccccc2)C1` (centres undefined) gave Tb PYK inh 1% and SARS PLpro yeast 10%.
O=C(O)c1ccc(NC(=O)c2cn(-c3ccccc3)nc2-c2ccc(F)cc2)cc1 was read as Shiga toxin inh 94*, LmPK inhibitor 2%, Tb PYK inh -3%, CHX counter 39* and SARS PLpro yeast 2%.
`Cc1cccc(CSCc2nnc(N)s2)c1` gave Shiga toxin inh 39*, LmPK inhibitor 0%, Tb PYK inh -11%, CHX counter 19*, NS1 function inh -6% and SARS PLpro yeast 4%.
For Cc1cc(-n2cnnn2)ccc1C(C)C the results were Shiga toxin inh 33, LmPK inhibitor -2%, Tb PYK inh 2%, CHX counter 23* and SARS PLpro yeast -7%.
CC(=O)Nc1ccc(S(=O)(=O)N2CCN(C(=O)c3ncoc3-c3cccc(F)c3)CC2)cc1 was read as Shiga toxin inh -12, LmPK inhibitor 0%, Tb PYK inh -6%, CHX counter -6, NS1 function inh -66% and SARS PLpro yeast -2%.
CC(=O)Nc1ccc(OCCOCCOc2ccc(NC(C)=O)cc2)cc1 was read as Tb PYK inh -9%.
Screening N#Cc1c(-c2ccc(Cl)cc2)n(O)c2ccccc12 returned Tb PYK inh -2%.
Screening O=C(NC1CCCCC1)c1c[nH]c2ccc(S(=O)(=O)Nc3ccccc3F)cc2c1=O returned Tb PYK inh 2%.
`CC(C)c1ccc(OCCCCCN2CCOCC2)cc1` gave Shiga toxin inh 116*, LmPK inhibitor 3%, Tb PYK inh -1%, CHX counter 54*, NS1 function inh 3% and SARS PLpro yeast -3%.
`COC(=O)c1ccn(Cc2ccccc2Cl)n1` gave Shiga toxin inh 63*, LmPK inhibitor 7%, Tb PYK inh 2%, CHX counter 44* and SARS PLpro yeast 0%.
For O=C(O)c1ccc(N=Nc2c(O)[nH]c3cc(Cl)ccc23)cc1 the results were Shiga toxin inh 67*, LmPK inhibitor 3%, Tb PYK inh -4%, CHX counter 36*, NS1 function inh 1% and SARS PLpro yeast -1%.
For COc1ccccc1NS(=O)(=O)c1cccc(C(=O)NN=C2CCCC2)c1 the results were Shiga toxin inh 26, LmPK inhibitor -2%, Tb PYK inh -18%, CHX counter 2 and SARS PLpro yeast 0%.
`Cc1ccc(CCNC(=O)c2nnn(-c3cccc(C)c3)c2N)cc1` gave Shiga toxin inh 40, LmPK inhibitor 5%, Tb PYK inh 2%, CHX counter 5, NS1 function inh -38% and SARS PLpro yeast inconclusive.
`O=C(CCCC(=O)N1CCc2ccccc21)N1CCc2ccccc21` gave Shiga toxin inh -11, LmPK inhibitor 0%, Tb PYK inh 4%, CHX counter -2, NS1 function inh 2% and SARS PLpro yeast -2%.
`CCCCc1nnc(NC(=O)C2=COCCO2)s1` gave Shiga toxin inh 69*, LmPK inhibitor -3%, Tb PYK inh 6%, CHX counter 40*, NS1 function inh 5% and SARS PLpro yeast -6%.
CCC(CC)c1nnc(NC(=O)C2COc3ccccc3O2)s1 (centres undefined) was read as Shiga toxin inh 67*, LmPK inhibitor -3%, Tb PYK inh 3%, CHX counter 36*, NS1 function inh -4% and SARS PLpro yeast -11%.
For CC(NC(=O)CN1CCN(C(=O)c2cccs2)CC1)c1ccc(F)cc1F (centres undefined) the results were Tb PYK inh 4% and SARS PLpro yeast -4%.
For CCCNC(=O)CCn1nc(-c2ccc(C)cc2)c2ccccc2c1=O the results were Shiga toxin inh 7, LmPK inhibitor 1%, Tb PYK inh 0%, CHX counter -1, NS1 function inh -5% and SARS PLpro yeast 0%.
CN1CCN(c2ccc(NC(=O)c3ccc(Cl)cc3)cn2)CC1 was read as Shiga toxin inh 23, LmPK inhibitor 2%, Tb PYK inh 1%, CHX counter 42* and SARS PLpro yeast 1%.
O=C(CN1CCCCCC1)N/N=C/c1ccc(Cl)c(Cl)c1 was read as Shiga toxin inh 30, LmPK inhibitor -4%, Tb PYK inh 4%, CHX counter 29*, NS1 function inh 0% and SARS PLpro yeast 27%.
`Cc1onc(-c2ccccc2Cl)c1C(=O)OCC(=O)c1ccc2c(c1)OCCO2` gave Shiga toxin inh 121*, LmPK inhibitor 1%, Tb PYK inh 0%, CHX counter 59*, NS1 function inh inconclusive and SARS PLpro yeast 2%.
`CC1(C)COC(c2cccc([N+](=O)[O-])c2)OC1` gave Tb PYK inh 0%.
`N=C(N)c1ccc(N=Nc2c(O)ccc3c2[nH]c2ccccc23)cc1` gave Tb PYK inh -7% and NS1 function inh -5%.
`O=C(c1ccc(Cl)c(S(=O)(=O)N2CCCCCC2)c1)N1CCCCC1` gave Shiga toxin inh 39*, LmPK inhibitor 1%, Tb PYK inh -6%, CHX counter 17*, NS1 function inh 12% and SARS PLpro yeast 5%.
